# Compounds with a hit are over-represented: about 4.3% of the library has one in this group of screens.
# FAS-TE inh: inhibitors of human fatty acid synthase thioesterase domain. P49327. recombinant FAS-TE, OMFH fluorogenic substrate, fluorescence endpoint. inhibition, % at 15 µM. 0.67% of 360,000 active. AID 602261;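 active = compounds whose normalised, plate-corrected inhibition of enzyme fluorescence in the single-dose primary screen is 50% or more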
# ADAM10 inh: inhibitors of human ADAM10; O14672; recombinant ADAM10, EDANS/DABCYL FRET peptide cleavage, 3 h; inhibition, % at 7 µM; 0.62% of 370,000 active;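 active = inhibition above a per-campaign cutoff equal to the mean of compounds falling between control-based bounds plus 3 SD, cut at about 20% in these data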
# ADAM17 inh: inhibits human ADAM17; 0.83% of 370,000 active; recombinant ADAM17, EDANS/DABCYL FRET peptide cleavage; inhibition, % at 6.95 µM; P78536;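 active = inhibition above the mean of compounds lying between control limits plus 3 SD, set per campaign, cut at about 8.5% in these data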
# NR3A LBD binder: NR3A (human) ligand-binding domain modulation. NR3A LBD differential scanning fluorimetry, Tm shift; 0% = protein alone, 100% = glycine-bound protein. Tm shift relative to glycine control, % at 25 µM. 2.5% of 340,000 active. AID 1259313;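 active = melting temperature shift of at least 10% of the positive control shift, at one fixed dose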
# sPLA2-III inh: Blocks human group III sPLA2 activity | 0.56% of 370,000 active | QFRET BODIPY PC-A2 liposome hydrolysis, fluorescence | inhibition, % at 12.2 µM | Q9NZ20;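 active = inhibition above mean plus 3 SD of compounds lying within the high and low control bounds, cut at about 19% in these data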
# ADAM10 counter: ADAM10 inhibition, counter-screen for ADAM17 exosite hits | shares compounds with ADAM17 inh | recombinant ADAM10, EDANS/DABCYL FRET peptide cleavage, 3 h | inhibition, % at 6.95 µM | 47% of 2,900 active | AID 743256;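 active = mean inhibition over the triplicate runs exceeds the activity threshold set in the earlier primary screen, cut at about 20% in these data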
# ADAM17 confirm: confirmation of inhibitors of human ADAM17. recombinant ADAM17, EDANS/DABCYL QFRET peptide cleavage. shares compounds with ADAM17 inh. AID 743257. 65% of 2,900 active. inhibition, % at 6.95 µM;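 active = mean inhibition across replicates above the hit cutoff set in the primary screen, cut at about 8.5% in these data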
# A number is an active result; i = inactive; nt = no result shown.
SMILES,FAS-TE inh,ADAM10 inh,ADAM17 inh,NR3A LBD binder,sPLA2-III inh,ADAM10 counter,ADAM17 confirm
COC(=O)[C@]12C[C@H](CC(=O)N3CCCCC3)C(=O)N(CCc3ccc(OC)c(OC)c3)C1=C[C@H](C1CCCC1)O[C@@H]2C,nt,i,i,nt,i,nt,nt
NC1=NS(=O)(=O)Nc2ccccc21,nt,i,i,nt,i,nt,nt
CC1CN(S(=O)(=O)c2ccc(NC(=O)c3cc(-c4ccccc4O)n[nH]3)cc2)CC(C)O1 (configuration not stated),i,24,12,36,i,i,14
Cc1ccc(S(=O)(=O)Nc2cccc3c2O[C@H](CN(C)Cc2ccc(-c4ccccc4)cc2)[C@@H](C)CN([C@H](C)CO)C3=O)cc1,i,23.6,12.7,i,i,44.4,23.7
Cc1ccc(S(=O)(=O)/N=C2/NC(=O)/C(=C/c3cc([N+](=O)[O-])ccc3O)S2)cc1,i,i,8.6,28,i,i,i
O=C1CCCCC1CCS(=O)(=O)NCc1ccccc1 (configuration not stated),nt,i,i,nt,i,nt,nt
CCOc1cccc(/C=N/NS(=O)(=O)c2ccc(C)c([N+](=O)[O-])c2)c1O,i,i,i,i,i,nt,nt
CCCCN(C(=O)C1CC(=O)N(c2ccc(C)cc2)C1)c1c(N)n(CCC)c(=O)[nH]c1=O (configuration not stated),i,i,11,i,i,i,i
Cc1[nH]c2ccccc2c1N=Nc1c(C)n(C)n(-c2ccccc2)c1=O,i,i,i,i,i,nt,nt
CCCCc1ccc(-c2noc(CCC(=O)NCC)n2)cc1,nt,i,i,nt,i,nt,nt
CCN1C(=O)[C@@H]2[C@@H](c3ccc(-c4cccc(Cl)c4)c(OC)c3)N3CCCC[C@@]3(C(=O)OC)[C@@H]2C1=O,i,i,9.9,i,i,20,16
COc1ccccc1C(=O)n1ccc2ccc(-c3ccc4ccn(Cc5ccc(C#N)cc5)c4c3)cc21,nt,i,i,nt,i,nt,nt
CCC[C@H]1[C@@H](NC(=O)c2cccc(C(F)(F)F)c2)CC[C@@]23CCCN2C(=O)CCC[C@@H]13,nt,i,i,nt,i,nt,nt
O=C1NC[C@@H](Cc2cccc3ccccc23)N(CCCCC2CCCCC2)C1=O,i,i,10.7,i,i,i,i
COc1ccc2cc3[n+](cc2c1O)CCc1cc2c(cc1-3)OCO2,i,i,i,nt,i,nt,nt
CC(CC(=O)Nc1cc([N+](=O)[O-])ccc1Cl)c1ccccc1 (configuration not stated),i,i,i,i,i,nt,nt
O=C(Nc1ccc(Cl)c(Cl)c1)C1CCN(c2nnc(-n3cccc3)s2)CC1,nt,i,i,nt,i,nt,nt
CNC(=O)c1[nH]cnc1C(=O)N[C@@H](Cc1ccccc1)C(=O)OC(C)(C)C,i,i,i,i,i,nt,nt
O=C(NCCOCC(F)(F)C(F)F)c1cc(F)c(F)cc1Cl,i,i,8.7,i,i,i,i
O=C(Nc1ccc(NC(=O)c2ccco2)c(Cl)c1)c1ccccc1,i,i,i,i,i,nt,nt
Nc1ccc2nc(CCCCCCc3nc4ccc(N)cc4[nH]3)[nH]c2c1,i,i,i,i,i,nt,nt
c1ccc(CSc2ccc(-c3cccs3)nn2)nc1,i,i,i,i,i,nt,nt
CCOC(=O)C1=C(O)/C(=C\c2cccs2)N=C1C,i,i,10.0,i,i,i,i
COc1ccccc1NS(=O)(=O)c1cc(NC(=O)Nc2ccccc2)ccc1N1CCCCC1,i,i,8.8,19.5,i,i,i
C=CCN1C(=O)[C@@H](CC(=O)NCCc2ccccc2OC)[C@]2(C(=O)OC)CCCCC=C12,nt,i,i,nt,i,nt,nt
SMILES,FAS-TE inh,ADAM10 inh,ADAM17 inh,NR3A LBD binder,sPLA2-III inh,ADAM10 counter,ADAM17 confirm
N#Cc1ccc(CSc2nc3sc4c(c3c(=O)n2-c2ccc(Br)cc2)CCCC4)cc1,nt,i,i,nt,i,nt,nt
O=[N+]([O-])c1ccccc1/C=C/C=Nn1c(-c2ccc(F)cc2)n[nH]c1=S,nt,i,i,nt,i,nt,nt
COC(=O)c1cccc(Cn2c(Cl)c(/C=N/Nc3ccccc3C)sc2=O)c1,i,i,9.5,i,i,i,12.0
CC1=CC(C)(C)N2C(=O)C3(SCC(=O)N3c3ccc(F)cc3)c3cc(C)cc1c32 (configuration not stated),i,i,9.5,i,i,21,12
O=S(=O)(c1ccc2nc(Cc3ccccc3)[nH]c2c1)N1CCOCC1,i,i,8.8,i,i,i,i
O=C(OC1CCCCC1)c1ccc(NC(=O)c2ccco2)cc1,i,i,12,i,i,21,12
COc1ccccc1/C=C/C1C(C(=O)OCC(C)C)=C(C)N=C2SCCC(=O)N21 (configuration not stated),i,i,10.7,i,i,i,12.4
CCOC(=O)[C@H]1[C@H]2COc3ccc(Br)cc3[C@@H]2N2C(=O)CN(Cc3ccc(C)cc3)C(=O)[C@@]12C,i,i,9.6,i,i,28,17
S=C(NCc1ccccc1)NCc1cccc(CNC(=S)NCc2ccccc2)c1,i,i,9.3,19.9,i,21.7,14.1
COc1ccc(N2CCN(C(c3cccs3)C(C)NC(=O)c3ccco3)CC2)cc1 (configuration not stated),i,i,i,i,i,nt,nt
CCCOC(=O)c1ccc(Oc2cn[nH]c2-c2ccc(OCC)cc2O)cc1,i,i,9.8,15.9,i,i,12.1
Cc1cc(NC(=O)CCSc2ccccc2)ccc1Br,i,i,9.2,i,i,21.6,14.2
CCN(CC)S(=O)(=O)c1ccc2oc(C(=O)N3CCOCC3)c(C)c2c1,i,i,i,i,i,nt,nt
COC(=O)[C@H](C(C)C)N(CCc1cn(CC2CCCCC2)nn1)S(=O)(=O)c1ccc(F)cc1Br,nt,i,i,nt,i,nt,nt
Cc1ccc(C2(CCNS(=O)(=O)c3ccc(C)cc3)CCOC(C(C)C)C2)cc1 (configuration not stated),i,i,10,i,i,29,16
O=c1oc2ccccc2c(N2CCCC2)c1[N+](=O)[O-],i,i,i,i,i,nt,nt
Clc1ccccc1CNc1ncnc2nc[nH]c12,i,i,i,i,i,nt,nt
O=C(Nc1ccccc1)Nc1cccc(Cl)c1Cl,i,i,11.8,i,i,i,i
O=c1c2ccccc2n(Cc2ccno2)n1[C@@H](Cc1ccccc1)Cn1cc(-c2ccc(-c3ccccc3)cc2)nn1,nt,i,i,nt,i,nt,nt

# Screening data from PubChem BioAssay.
